Results as given in the supplement of paper PMC13380429.

How the values were obtained:
[1] = tested on: Vero E6 infected with SARS-CoV-2; test: morphology score (similarity to uninfected cells); higher = more like uninfected cells; conditions: 24 h
[2] = tested on: Vero E6 infected with SARS-CoV-2; test: SARS-CoV-2 infection rate relative to infected DMSO; higher = more infection, active = 60 or less; conditions: 24 h

SMILES	morphology score [1]	SARS-CoV-2 infection rate [2]
O=C(c1ccc(-c2ccc(Cl)cc2)o1)N(Cc1ccccn1)c1ccc(N2CCNCC2)cc1 (0.833333 µM)	0.128	106% (inactive)
CC(C)OC(=O)OCOP(=O)(CO[C@H](C)Cn1cnc2c(N)ncnc21)OCOC(=O)OC(C)C [tenofovir-disoproxil] (10 µM)	-0.00661	116% (inactive)
CCN(CC)Cc1ccc2cc(COC(=O)Nc3ccc(C(=O)NO)cc3)ccc2c1 [givinostat] (10 µM)	-0.215	112% (inactive)
N#CC(c1ccccc1)(c1ccccc1)c1ccccc1Cl (10 µM)	0.164	89% (inactive)
CCCCCCCCCCCCCCCC(=O)OC[C@@H](NC(=O)C(Cl)Cl)[C@H](O)c1ccc([N+](=O)[O-])cc1 [chloramphenicol-palmitate] (10 µM)	0.04	106% (inactive)
C=C1CC[C@H](O)C/C1=C/C=C1\CCC[C@]2(C)[C@@H]([C@H](C)CCCC(C)C)CC[C@@H]12 [cholecalciferol] (10 µM)	-0.0066	96.5% (inactive)
N#Cc1cnc2c(Cl)cc(NCc3cn(CCN4CCCCCC4)nn3)cc2c1Nc1ccc(F)c(Cl)c1 [cot-inhibitor-1] (10 µM)	0.16	104% (inactive)
COC(=O)[C@@H](N)CS [mecysteine] (10 µM)	-0.052	112% (inactive)
C[C@H](NC(=O)c1sccc1OCc1ccc(Cl)cc1)c1ccccc1 (10 µM)	0.0842	94.5% (inactive)
CSc1ccc(OCc2ncc([N+](=O)[O-])n2C)cc1 [fexinidazole] (10 µM)	-0.0351	114% (inactive)
